AMA1 RON2 block = qHTS for Inhibitors of AMA1-RON; Towards Development of Antimalarial Drug Lead: Primary Screen | Plasmodium falciparum AMA1 (3D7) - RON2 peptide interaction | AlphaScreen AMA1-biotinylated RON2 peptide binding | Potency, µM (doses to about 58.2 µM), hits mostly inhibitors | 0.2% of 360,000 active; also: nearly all actives have a fitted effect of over 45% in size
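AMA1 (3D7) with his tag at 25 nM final met compounds first, then biotinylated RON2 peptide at 25 nM; detection used donor plus acceptor beads, 10 µg/mL apiece, read by AlphaScreen after 30 min at room temperature.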
Pf growth 48h = Primary qHTS for delayed death inhibitors of the malarial parasite plastid, 48 hour incubation | Potency, µM (titrated, usually from 28.7 µM), most hits filed as inhibitors | P. falciparum luciferase growth in erythrocytes, 48 h | 5.9% of 310,000 active
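Erythrocytes infected with P. falciparum carrying an integrated firefly luciferase reporter (2% hematocrit, 0.1% parasitemia final) were exposed to compounds in RPMI 1640 with 0.5% Albumax at 37 C, 5% CO2. Growth inhibition was scored as reduced luminescence.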
AmpC inh detg = qHTS Inhibitors of AmpC Beta-Lactamase (assay with detergent) | AID 485294, 2010 | 0.041% of 370,000 active | P00811 | AmpC hydrolysis of nitrocefin, absorbance 480 nm, 0.01% Triton | Potency, µM (top dose mostly 114 µM), actives largely listed as inhibitors; also: nearly all actives have a fitted effect of over 25% in size
Target sequence (P00811 whole entry, looked up): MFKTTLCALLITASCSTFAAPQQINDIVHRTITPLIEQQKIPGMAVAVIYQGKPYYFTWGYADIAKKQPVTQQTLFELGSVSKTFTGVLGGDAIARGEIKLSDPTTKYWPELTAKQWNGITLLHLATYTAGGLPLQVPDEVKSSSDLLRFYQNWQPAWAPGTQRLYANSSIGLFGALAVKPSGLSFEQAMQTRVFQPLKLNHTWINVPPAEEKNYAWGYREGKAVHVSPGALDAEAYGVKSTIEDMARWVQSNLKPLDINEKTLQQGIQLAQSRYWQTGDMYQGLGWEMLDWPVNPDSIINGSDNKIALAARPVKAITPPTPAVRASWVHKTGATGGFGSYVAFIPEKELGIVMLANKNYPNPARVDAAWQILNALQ
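20 mM phosphate pH 7.0 + 0.01% (detergent screen) or 0.0001% Triton X-100; 5.3 nM AmpC reagent; cpd preinc 15 min RT; nitrocefin (800 uM stock) to start; A480 q20 s × 4 min; Activity was normalised to no-enzyme and no-compound control wells.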
Pf growth 96h = Primary qHTS for delayed death inhibitors of the malarial parasite plastid, 96 hour incubation | 6.9% of 320,000 active | AID 504834, 2011 | P. falciparum luciferase reporter growth, 96 h | Potency, µM (series often up to 28.7 µM), actives largely listed as inhibitors
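Two-generation exposure (96 h) targets delayed-death phenotype. Reporter parasites carrying integrated firefly luciferase, in red cells at 2% hematocrit and 0.05% parasitemia final, kept at 37 C, 5% CO2; luminescence loss indicates inhibition.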
AmpC no deterg = qHTS Inhibitors of AmpC Beta-Lactamase (assay without detergent); AmpC nitrocefin hydrolysis, absorbance 480 nm, 0.0001% Triton; Potency, µM (doses to about 57.1 µM), hits mostly inhibitors; 0.52% of 330,000 active; P00811; also: nearly all actives have a fitted effect of over 20% in size
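20 mM phosphate pH 7.0 + 0.01% (detergent screen) or 0.0001% Triton X-100; 5.3 nM AmpC reagent; cpd preinc 15 min RT; nitrocefin (800 uM stock) to start; A480 q20 s × 4 min; Activity was normalised to no-enzyme and no-compound control wells.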
HCV inhibitor = qHTS Assay for Inhibitors of Hepatitis C Virus (HCV); Huh7.5.1 HCVcc-Cre infection, luciferase reporter, 44 h; Potency, µM (titrated, usually from 41.8 µM), usual class: inhibitors; 3.4% of 340,000 active
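Whole-lifecycle infectious HCVcc-Cre system; cells 1,000/well, compound then virus (~0.5 moi) added 4 h after plating, 44 h culture. Luciferase read 15 sec following 15 min substrate incubation, room temp.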
A number is an active result; – = inactive; ? = inconclusive; · = no result given; [ ] = remark or other dose. Sampled rows, rich in hits. Any-hit rate of the full collection: about 11%. Calls follow the shape of the dose curve; as a rule, active = well fitted curve in the direction sought with a large enough effect; inconclusive = small, poorly fitted or top-dose-only effect, or another doubt; inactive = no such curve, though single readings can be large; an effect the other way counts as inactive or inconclusive.

SMILES | AMA1 RON2 block | Pf growth 48h | AmpC inh detg | Pf growth 96h | AmpC no deterg | HCV inhibitor
CCNc1nc(Nc2ccc(C)c(Cl)c2)c2cnn(C)c2n1 | – | – | – | – | – | 14.1µM
Cc1ccc(S(=O)(=O)Nc2cc(C(F)(F)F)ccc2N2CCOCC2)cc1 | – | ? | – | 13.1µM | – | –
O=C(Cn1c(=O)nc(-c2ccccc2)c2cc(Cl)ccc21)N1CCN(c2ccccc2F)CC1 | · | · | – | · | · | ·
Cn1cc(CCNC(=O)c2ccc3nc(Cc4ccccc4F)oc3c2)cn1 | – | – | – | 1.9µM | – | –
CCOc1ccc(NC(=O)C2CCN(S(=O)(=O)c3ccc4c(c3)oc(=O)n4C)CC2)cc1 | · | · | – | · | · | ·
CC1=C(C#N)C(c2cn(-c3ccccc3)nc2-c2cccs2)C(C#N)=C(C)N1 | – | 1.65µM | ? | – | – | –
COc1ccc(N(C(=O)c2cnccn2)C(C(=O)NC2CCCCC2)c2ccc(Cl)cc2)cc1 (stereo not drawn) | – | · | · | · | · | –
COc1cc2c(cc1NC(=O)CC1SC(N3CCCC3)=NC1=O)oc1ccccc12 (stereo not drawn) | – | 6.6µM | ? | 1.2µM | – | 11µM
COc1ccccc1NC(=O)Cn1c(=O)n(-c2cccc(C)c2)c(=O)c2c1c1cc(C)ccc1n2C | · | · | – | · | · | ·
CC(=O)Oc1ccc(-c2cccc(C(=O)OCC(=O)N(C)c3ccccc3)c2)cc1 | – | – | – | 14.7µM | – | –
CCOc1ccc(S(=O)(=O)NCCc2csc3nc(-c4cccc(C)c4)nn23)cc1 | · | · | – | · | · | ·
Cc1cc(Nc2cc(F)ccc2C)n2ncnc2n1 | – | – | – | ? | 28.2µM | –
Cc1ccc(N(CC(=O)NCc2cccnc2)S(C)(=O)=O)cc1C | – | – | – | 4.1µM | – | –
CC(=O)Oc1ccc(C(=O)Nc2ccc(C3(C#N)CCCC3)cc2)cc1 | – | – | ? | ? | – | 14µM
CCOc1ccc(N(C(=O)Cn2nnc3ccccc32)C(C(=O)NC(C)(C)CC)c2cccn2C)cc1 (stereo not drawn) | – | 13.1µM | – | – | – | –
CCCCNc1nc(Oc2ccc(=O)n(C)n2)nc(N(C)C)n1 | · | · | – | · | · | ·
Cc1ccccc1Cn1nnc2c(=O)[nH]c(C3CCN(C(=O)c4ccccc4)CC3)nc21 | · | · | – | · | · | ·
CC1CCCN(C2(O)C(=O)Nc3c(C(F)(F)F)cccc32)C1 (stereo not drawn) | – | 4.1µM | – | – | – | –
Cc1cc(Cl)ccc1N(CC(=O)NCc1ccccc1)S(C)(=O)=O | – | – | – | – | – | ?
c1ccc2oc(-c3csc(NCC4CCCO4)n3)cc2c1 (stereo not drawn) | – | – | ? | – | –[11.4 µM] | 25µM
O=C(NCc1ccccc1CN1CCCC1)c1cccc(N2CCCC2=O)c1 | – | ? | – | 4.1µM | – | ?
Cc1oc2ccc(O)c(CN3CCOCC3)c2c1C(=O)Nc1ccc(C(C)C)cc1 | · | · | – | · | · | ·
O=C(C1=C[C@H](c2ccc(C(F)(F)F)cc2)C[C@H](OCCCCO)O1)N1CCN(Cc2ccc3c(c2)OCO3)CC1 | – | 5.86µM | – | 3.7µM | – | ?
CC(=O)c1ccc2c(c1)N(CCCN1CCN(CCO)CC1)c1ccccc1S2 | · | 13.5µM | · | 13.5µM | · | ·
O=C1C(NS(=O)(=O)c2cccs2)=C(N2CCOCC2)C(=O)c2ccccc21 | – | – | – | ? | – | –
SMILES | AMA1 RON2 block | Pf growth 48h | AmpC inh detg | Pf growth 96h | AmpC no deterg | HCV inhibitor
CCOc1ccc(Br)cc1C(=O)N/N=C/c1c[nH]c2ccccc12 | – | ? | – | – | – | 12.6µM
O=C(CNS(=O)(=O)c1cccs1)N1CCN(c2cccc(C(F)(F)F)c2)CC1 | · | · | – | · | · | ·
O=C(Nc1ccccc1)Nc1cccc(NC(=O)Nc2ccccc2)c1F | – | – | – | – | – | –
CC(NC(=O)c1ccccc1NC(=O)CN1CCc2ccccc2C1)c1ccccc1 (stereo not drawn) | – | ? | – | 13µM | – | ?
CCOC(=O)C1CCN(C(=O)c2cc3ccc4ccc(C)[nH]c4c3n2)CC1 | · | · | – | · | · | ·
Cc1ccc(S(=O)(=O)Nc2ccc3nc(-c4cccc(Cl)c4)oc3c2)cc1 | · | · | – | · | · | ·
CCN(Cc1ccccc1)C(c1cc2cc(C)cc(C)c2[nH]c1=O)c1nnnn1CCOC (stereo not drawn) | – | ? | – | – | – | –
O=S(=O)(Nc1cccc(-c2cn3cccnc3n2)c1)c1ccc(-c2ccccc2)cc1 | – | – | ? | – | – | 4.5µM
COc1ccc(N2CCN(c3csc4ccccc4c3=O)CC2)cc1 | · | · | – | · | · | ·
O=C(O)c1c(Cl)c(Cl)c(Cl)c(Cl)c1-c1c2cc(I)c(=O)c(I)c-2oc2c(I)c(O)c(I)cc12 | · | – | · | – | · | ·
CCc1cccc2c(C#N)cn(CC(=O)NCc3ccco3)c12 | – | 10µM | ? | · | – | ?
CCC(=O)C1=C(c2ccc(F)cc2)N(C(=O)CC)n2c(nnc2C2CCCCC2)S1 | · | · | – | · | · | ·
CCOc1ccc(NC(=O)CN2C(=O)COc3ccc(S(=O)(=O)NC4CCCC4)cc32)cc1 | · | · | – | · | · | ·
O=C1CC(/C=C/c2ccccc2)(C(=O)NC2CCCC2)N1c1ccc(S(=O)(=O)N2CCCC2)cc1 (stereo not drawn) | – | – | – | – | – | –
COc1cc(Nc2cc(C)nc3ncnn23)cc(OC)c1OC | – | 9.3µM | – | ? | – | –
CCc1ccc2oc(C(=O)NCCc3ccc(OC)c(OC)c3)cc(=O)c2c1 | · | · | – | · | · | ·
O=C(CC1C(=O)N(c2ccccc2)C(=O)N1Cc1ccc2c(c1)OCO2)Nc1ccccc1 (stereo not drawn) | · | · | – | · | · | ·
C/C(=N/NC(=O)NC12CC3CC(CC(C3)C1)C2)c1ccccc1 | – | ? | – | 0.74µM | – | ?
Cc1ccc2c(c1)N(CC(=O)Nc1ccccc1F)C(=O)CO2 | – | – | ? | 2.94µM | – | –
COc1ccc(/C=N\NC(=O)CNC(=O)C(c2ccccc2)c2ccccc2)cc1[N+](=O)[O-] | – | – | – | – | 4µM | –
Cc1ccc(NC(=O)CCCn2c(=O)c3cccn3c3ccccc32)cc1C | · | · | – | · | · | ·
COC(=O)[C@@]12CCCCN1[C@H](c1ccc(-c3ccc(Cl)c(Cl)c3)c(OC)c1)[C@H]1C(=O)N(C)C(=O)[C@H]12 | – | · | · | · | – | –
CC(CN1CCOCC1)C(=O)O (stereo not drawn) | – | – | – | 9.3µM | – | –
